According to the supplement of paper PMC9334596:
Where “and” joins values, the source holds several entries; their conditions need not be identical. Equal values may be shown once. The full ranking holds about 5,300 compounds; the median of “PER2::LUC luminescence relative to vehicle control” is about 0.96, and the highest 2% start at about 1.3. The sample as a whole holds a higher share of the highest values than the screen did.

Test system: mPer2Luc MEF
Test: PER2::LUC luminescence relative to vehicle control (fold of vehicle); higher = higher PER2::LUC reporter signal
Settings: 10 µM
Procedure, shortened: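 Each value gives PER2::LUC luminescence as fold of vehicle control, measured with the ONE-Glo luciferase assay system in mouse embryonic fibroblasts carrying the mPer2Luc reporter. Cells grown in DMEM with 10% FBS at 37 °C and 5% CO2 were seeded at ~3000 per well in 384-well plates. Library compounds were added at 10 μM 48 h later, and readings were taken 24 h and 30 h after treatment.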

Row | SMILES | PER2::LUC luminescence (time after treatment 24 h) | PER2::LUC luminescence (time after treatment 30 h)
1 | CC(=O)Nc1ccc(OC(=O)c2ccccc2O)cc1 | 0.934 | 1.02
2 | C[C@@H]1O[C@@H](OC[C@H]2O[C@@H](Oc3cc(O)c4c(=O)cc(-c5ccc(O)cc5)oc4c3)[C@H](O)[C@@H](O)[C@@H]2O)[C@H](O)[C@H](O)[C@H]1O | 0.948 | 0.927
3 | O=c1ncccn1[C@@H]1O[C@H](CO)[C@@H](O)[C@H]1O | 0.999 | 1.07
4 | COc1ccc2nc(/C=C/c3cccc([N+](=O)[O-])c3)n(-c3ccc(C(=O)O)cc3)c(=O)c2c1 | 1.05 | 1.01
5 | C=CCCCCCCCCCCCC(O)CC(O)CO (stereo not drawn) | 0.967 | 0.789
6 | NC(=O)c1cccc2ncc(-c3ccc(Cl)cc3)nc12 | 1.12 | 1.16
7 | COc1ccc([C@@H]2OC[C@@H]3[C@H]2CO[C@H]3c2ccc(OC)c(OC)c2)cc1OC | 1.05 | 1.07
8 | O=C1c2ccccc2-n2c1nc1ccccc1c2=O | 0.998 | 0.885
9 | Cc1c(OCC(F)(F)F)ccnc1C[S@@+]([O-])c1nc2ccccc2[nH]1 | 1.68 and 1.14 | 1.73 and 1.12
10 | O=C1NC(=O)/C(=C/c2cccc(C(F)(F)F)c2)S1 | 1.02 | 1.06
11 | OC[C@H]1O[C@@H](n2cnc3c(NC4CCCC4)ncnc32)[C@H](O)[C@@H]1O | 0.965 | 0.991
12 | CC1=CC[C@@]2(C)CC[C@@](O)(C(C)C)[C@@H]2[C@@H](OC(=O)c2ccc(O)cc2)C1 | 1.08 | 1.15
13 | CN1C(=O)C[C@H](C(=O)O)[C@H]1c1cccnc1 | 1.08 | 1.07
14 | O=c1c(N=Nc2ccc(CS(=O)(=O)O)cc2)c(-c2ccc(C[N+](=O)[O-])cc2)[nH]n1-c1ccccc1 | 1.09 | 1.08
15 | COc1ccc(-c2cc(=O)c3c(O)cc(OC)cc3o2)cc1 | 1.29 | 1.46
16 | C[C@@]1(F)[C@H](O)[C@@H](CO)O[C@H]1n1ccc(=O)[nH]c1=O | 0.965 | 0.937
17 | O=C(/C=C/c1ccccc1)c1ccc(O[C@@H]2O[C@H](CO)[C@@H](O)[C@H](O)[C@H]2O)cc1O | 1.21 | 1.27
18 | COc1ccc(C2C(=O)c3ccccc3C2=O)cc1 | 1.08 | 1.36
19 | Cc1occc1C(=O)n1ccnc1 | 0.986 | 0.971
20 | O=C(O)CCc1c(C(=O)O)[nH]c2cc(Cl)cc(Cl)c12 | 1.03 | 0.901
21 | COc1ccc2oc(-c3ccccc3)c(OC)c(=O)c2c1 | 1.54 | 1.73
22 | CC(=O)OCC(=O)[C@@]12OC3(CCCC3)O[C@@H]1C[C@H]1[C@@H]3CCC4=CC(=O)C=C[C@]4(C)[C@@]3(F)[C@@H](O)C[C@@]12C | 0.828 | 1.13
23 | COc1ccccc1C(=O)Nc1cccc(NC(=O)c2cccc(C)c2)c1 | 0.917 | 0.985
24 | O=C(Nc1cccc(Cl)c1)c1ccccn1 | 1.65 | 1.48

Row | SMILES | PER2::LUC luminescence (time after treatment 24 h) | PER2::LUC luminescence (time after treatment 30 h)
25 | CCOc1ccc(-n2c(C(C)N(Cc3cccnc3)C(=O)Cc3ccc(OC(F)(F)F)cc3)nc3ncccc3c2=O)cc1 (stereo not drawn) | 0.97 | 0.944
26 | CCCCN1CCCC1CNC(=O)c1cc(C#N)c2ccccc2c1OC (stereo not drawn) | 1 | 1.58
27 | CCN(CC)C(=O)C(c1ccccc1)N1CCN(c2ccc(NC(=O)c3ccccc3-c3cccnc3)cc2F)CC1 (stereo not drawn) | 0.968 | 1.09
28 | CCOC(=O)c1ccc(O)cc1 | 1.06 and 0.859 | 1.02 and 0.79
29 | O=c1cc(-c2ccccc2)oc2cc(O)ccc12 | 1.48 | 1.84
30 | COc1cc(NC(=O)c2ccc(-c3ccc(Cl)cc3)o2)cc(OC)c1 | 0.947 | 1.04
31 | O=C(O)[C@@H]1C[C@H](CP(=O)(O)O)CCN1 | 1.03 | 0.992
32 | COCCOc1nc(N)c2[nH]c(=O)n(Cc3ccccc3)c2n1 | 1.21 | 1.13
33 | O=C(/C=C/c1ccc(O)cc1)CC(=O)/C=C/c1ccc(O)cc1 | 1.1 | 1.07
34 | NC(=O)[C@@H]1CC[C@H](c2ccc(OCc3ccccc3F)cc2)N1 | 0.937 | 1.12
35 | O=c1cc(-c2ccccc2F)[nH]c2cc3c(cc12)OCO3 | 0.9 | 0.871
36 | C#CCN(Cc1cc2c(=O)[nH]c(C)nc2cc1Br)c1ccc(C(=O)NCc2cccnc2)cc1 | 0.902 | 0.731
37 | COc1ccc(-c2coc3cc(O)ccc3c2=O)cc1S(=O)(=O)O | 1 | 0.898
38 | O=Cc1c2[nH]c3ccccc3c2cc2[nH]c3ccccc3c12 | 1.54 | 1.5
39 | O=c1cc(-c2ccccc2)oc2cc(O)c(O)c(O)c12 | 1.13 | 1.1
40 | CC(Cc1ccccc1)Nc1ncnc2c1ncn2C1OC(CO)C(O)C1O (single isomer, unassigned; (-)) | 0.925 | 0.965
41 | O=C(O)c1cc(N(Cc2ccccc2O)Cc2cc(O)ccc2O)ccc1O | 1.05 | 1.03
42 | CCS(=O)(=O)N1CC(CC#N)(n2cc(-c3ncnc4[nH]ccc34)cn2)C1 | 1.09 and 0.875 | 1.24 and 1.03
43 | C#CCN(C)CCCOc1ccc(Cl)cc1Cl | 1.23 | 1.37
44 | CC1(C)CC(NC(=O)C(=O)Nc2ccc(Cl)cc2)CC(C)(C)N1 | 0.958 | 1
45 | CN(C)CC1CCC2=C(C1=O)C(c1ccc(Cl)c(Cl)c1)C1=C(CCC(CN(C)C)C1=O)O2 (stereo not drawn) | 1.15 | 1.08
46 | COc1cc(-c2coc3cc(O)c(OC)c(O)c3c2=O)cc(O)c1OC | 1.37 | 1.39
47 | Clc1ccc(Cn2c(CN3CCCC3)nc3ccccc32)cc1 | 1.06 and 0.848 | 0.924 and 0.834
48 | CC(C)(O)c1ccc2c(c1)ncn2-c1cccc(-c2ccccc2C#N)c1 | 0.829 | 0.89

Row | SMILES | PER2::LUC luminescence (time after treatment 24 h) | PER2::LUC luminescence (time after treatment 30 h)
49 | CCCCCCCCCCCCCC[C@@H](O)[C@@H](O)[C@@H](CO)NC(C)=O | 1.07 | 1.04
50 | COc1cc(C(=O)O[C@H]2C[C@@H]3CC[C@]2(C)C3(C)C)ccc1O | 1.15 | 1.19
51 | COc1ccc2c(=O)c(CC(=O)O)coc2c1 | 0.908 | 0.978
52 | CCC[C@@H]1C[C@@H](C(=O)N[C@@H]([C@H]2O[C@H](SC)[C@H](O)[C@@H](O)[C@H]2O)[C@H](C)Cl)N(C)C1 | 1.08 | 1.93
53 | Nc1ccc(NC(=O)c2ccc(C(F)(F)F)cc2)nc1 | 1.01 | 0.976
54 | CSC[C@H]1O[C@@H](n2cnc3c(N)ncnc32)[C@H](O)[C@@H]1O | 0.938 | 0.773
55 | Cc1oncc1C(=O)Nc1ccc(C(F)(F)F)cc1 | 1.35 | 1.82
56 | COc1c(O)cc(O)c2c(=O)cc(-c3ccccc3)oc12 | 1.03 | 1.02
57 | O=C(CCCCCCCCCCCCC1CCCC1)Nc1ccc(S(=O)(=O)c2ccc(NC(=O)CCCCCCCCCCCCC3CCCC3)cc2)cc1 | 1.06 | 1.02
58 | Cn1nnnc1SCC1=C(C(=O)O)N2C(=O)[C@@H](NC(=O)C(OC=O)c3ccccc3)[C@H]2SC1 (stereo partly drawn) | 0.605 | 0.705
59 | CC(=O)O[C@@H]1C[C@@]23C[C@@]24CC[C@H](O[C@@H]2OC[C@@H](O)[C@H](O)[C@H]2O)C(C)(C)[C@@H]4CC[C@H]3[C@]2(C)C[C@@H]3O[C@]4(C[C@@H](C)[C@@H]3[C@@]12C)O[C@H](O)[C@@]1(C)O[C@@H]41 | 0.888 | 0.982
60 | CC1(C)O[C@@H]2C[C@H]3[C@@H]4CCC5=CC(=O)C=C[C@]5(C)[C@@]4(F)[C@@H](O)C[C@]3(C)[C@]2(C(=O)CO)O1 | 0.583 | 1.35
61 | O=C(c1ccc(CN2CCOCC2)cc1)N1CCN(C2CC2)CC1 | 1.07 | 0.963
62 | Cc1ccc(O)cc1Nc1ccnc(Nc2cccc(C(N)=O)c2)n1 | 1.05 | 1.02
63 | CC1=C(/C=C/C(C)=C\C=C\C(C)=C\C(=O)O)C(C)(C)CCC1 | 2.08 | 1.87
64 | O=C(O)c1cccc(-c2noc(-c3ccccc3F)n2)c1 | 1.69 | 2.11
65 | CCN(CC)CCNC(=O)c1cc(S(C)(=O)=O)ccc1OC | 0.984 | 0.88
66 | CCCCCCCC(=O)CCc1ccc(O)c(OC)c1 | 1.04 | 0.901
67 | COc1cc2c3cc1Oc1c(OC)c(OC)cc4c1[C@@H](Cc1ccc(OC(=O)c5ccc([N+](=O)[O-])cc5)c(c1)Oc1ccc(cc1)C[C@@H]3N(C)CC2)N(C)CC4 | 0.754 | 0.76
68 | Cn1nnc(-c2ccc(-c3ccc(N4C[C@H](CO)OC4=O)cc3F)cn2)n1 | 1.39 and 1.4 | 1.56 and 1.53
69 | CO[C@H]1[C@H](OC(=O)c2ccc(C)[nH]2)[C@H](O)[C@@H](Oc2ccc3c(O)c(NC(=O)c4c[nH]c(C(=O)Nc5c(O)c6ccc(O[C@H]7OC(C)(C)[C@@H](OC)[C@H](OC(=O)c8ccc(C)[nH]8)[C@@H]7O)c(C)c6oc5=O)c4C)c(=O)oc3c2C)OC1(C)C | 1.1 | 1.13
70 | COc1ccccc1O | 0.97 | 0.878
71 | C[C@@H](O)CCCCn1c(=O)c2c(ncn2C)n(C)c1=O | 0.991 | 0.943
72 | COc1ccc(-c2coc3cc(O)cc(O)c3c2=O)cc1 | 1.83 | 1.97

Row | SMILES | PER2::LUC luminescence (time after treatment 24 h) | PER2::LUC luminescence (time after treatment 30 h)
73 | CC[C@H](C)[C@H]1O[C@]2(C=C[C@@H]1C)C[C@@H]1C[C@@H](C/C=C(\C)[C@@H](O[C@H]3C[C@H](OC)[C@@H](O[C@H]4C[C@H](OC)[C@@H](O)[C@H](C)O4)[C@H](C)O3)[C@@H](C)/C=C/C=C3\CO[C@@H]4[C@H](OC)C(C)=C[C@@H](C(=O)O1)[C@]34O)O2 | 0.767 | 0.843
74 | NC1(C(=O)O)CCc2cc(C(=O)O)ccc21 (stereo not drawn) | 0.992 | 0.984
75 | C=CC(C1=CC(=O)C(OC)=CC1=O)c1ccc(OC)cc1 (stereo not drawn) | 1.16 | 1.02
76 | CC(=O)N[C@H]1[C@H]([C@H](O)[C@H](O)CO)OC(O)(C(=O)O)C[C@@H]1O (stereo partly drawn) | 1.03 | 0.921
77 | Clc1ccc(COC(Cn2ccnc2)c2ccc(Cl)cc2Cl)c(Cl)c1 (stereo not drawn) | 1.04 and 0.591 | 1.29 and 1.01
78 | CC(Cc1ccccc1)(NC(=O)CN)c1ccccc1 (racemic) | 0.964 | 1.04
79 | CC(=O)c1ccc(S(=O)(=O)NC(=O)NC2CCCCC2)cc1 | 1.02 | 0.908
80 | Cc1cc(=O)oc2cc(O)ccc12 | 1.01 and 1.08 and 0.784 | 0.94 and 0.807 and 0.997
81 | CNC(=O)c1cc(Oc2ccc(NC(=O)Nc3ccc(Cl)c(C(F)(F)F)c3)cc2)ccn1 | 0.556 and 0.486 | 0.816 and 0.513
82 | CC(C)(C)c1ccc(-c2nc3ccccc3[nH]2)cc1 | 0.03 | 0.034
83 | COc1cccc(CNC(=O)Nc2nc(-c3ccncc3)cs2)c1 | 0.558 | 0.601
84 | CC(C(=O)O)c1ccc(-c2ccccc2)c(F)c1 (stereo not drawn) | 1.15 | 1.06
85 | N#CCC(C1CCCC1)n1cc(-c2ncnc3[nH]ccc23)cn1 (stereo not drawn) | 1.26 | 1.51
86 | COc1ccc(-c2nc3cc(F)ccc3s2)cc1OC | 1.5 | 1.52
87 | CC(C)[C@H](NC(=O)CCCCCN1C(=O)C=CC1=O)C(=O)N[C@@H](CCCNC(N)=O)C(=O)Nc1ccc(COC(=O)Oc2ccc([N+](=O)[O-])cc2)cc1 | 0.958 | 1.07
88 | O=c1cc(-c2ccc(O)c(O)c2)oc2cc(O)cc(O)c12 | 1.01 | 1.1
89 | O=C(O)c1ccc(S(=O)(=O)N(Cl)Cl)cc1 | 0.921 | 1.67
90 | O=C(O)CCC/C=C\C/C=C\C/C=C\C/C=C\CCCCCO | 0.987 | 0.936
91 | COc1ccc2cc([C@@H](C)C(=O)O)ccc2c1 | 1 | 1.05
92 | CCN1C[C@H](C)n2c(c(O)c3c(=O)n(Cc4ccc(F)c(Cl)c4)nc(C(=O)NC)c32)C1=O | 1.29 | 1.16
93 | COCc1c(C(C)C)nc(C(C)C)c(/C=C/[C@@H](O)C[C@@H](O)CC(=O)O)c1-c1ccc(F)cc1 | 0.305 | 0.274
94 | CC[C@H](CC[C@@H](C)[C@H]1CC[C@H]2[C@@H]3CC=C4C[C@@H](OC(C)=O)CC[C@]4(C)[C@H]3CC[C@]12C)C(C)C | 1.04 | 1.02
